# Assay outcomes (PubChem)
# BoNT F protease: BoNT/F light chain protease inhibitors, primary screen, biochemical, flow cytometry, MLPCN library; Botulinum neurotoxin type F light chain protease (Clostridium botulinum); Multiplex microsphere protease cleavage assay; inhibition, % at 10 µM; 360,000 tested, 0.22% active; AID 588497, 2011; in the data active = inhibition above about 35%, passing the limit was not always enough; inconclusive = no clear call, values can overlap the other calls; note: plate controls were buffer without enzyme for full effect and enzyme alone for no effect
# BoNT A protease: BoNT/A light chain protease inhibitors, primary screen, biochemical, flow cytometry, MLPCN library; Botulinum neurotoxin type A light chain protease (Clostridium botulinum A str. ATCC 3502); multiplex microsphere protease substrate cleavage; inhibition, % at 10 µM; 360,000 tested, 0.17% active; note: plate controls were buffer without enzyme for full effect and enzyme alone for no effect
# Anthrax LF prot: Bacillus anthracis LF protease inhibitors, primary screen, biochemical, multiplex microsphere, MLPCN library; multiplex microsphere protease cleavage assay; inhibition, % at 10 µM; 360,000 tested, 0.12% active; note: plate controls were buffer without enzyme for full effect and enzyme alone for no effect
# TcdB inh: TcdB glycohydrolase inhibitors, primary screen, biochemical, single point, plate reader; Toxin B (Clostridioides difficile), P18177; TcdB glycohydrolase enzymatic assay; inhibition, % at 9.99 µM; 350,000 tested, 0.24% active; AID 652162, 2013; in the data active = inhibition above about 10%
# Autofluor counter: counter-screen for toxin protease inhibitors: compound fluorescence | compound autofluorescence counterscreen, microsphere flow cytometry; active compounds read high | fluorescence intensity (no concentration beside the values) | 360,000 tested, 3.1% active; in the data active = fluorescence intensity above about 16000; inconclusive = no clear call, values can overlap the other calls
# An asterisk follows results filed as active; ? = inconclusive; . = not tested or not shown. This is one part of a sample in which hits are shown more often than they occur. Cut-off read from the data, not from the text of the source, unless noted: active = inhibition above about 30%; inconclusive = no clear call, values can overlap the other calls; inactive = below that.
SMILES,BoNT F protease,BoNT A protease,Anthrax LF prot,TcdB inh,Autofluor counter
COc1ccc(OC)c(N/C(C)=C/C(=O)c2ccc(Br)cc2)c1,-6.7,-1.1,-4.7,-2.1,4241
O=C(NCc1ccc2c(c1)OCO2)c1cccc([N+](=O)[O-])c1,2.3,0.2,-0.1,.,2511
Cc1nnc(N2CCCC(C(=O)NCc3cccc(F)c3)C2)c2nn(-c3ccccc3)c(C)c12 (stereo unspecified),19.0,-2.7,3.6,0.7,16533*
COc1ccc(NC(=O)N(C)C[C@H]2Oc3ccc(NS(=O)(=O)c4ccc(F)cc4)cc3C(=O)N([C@H](C)CO)C[C@H]2C)cc1,.,.,.,-16.5,.
Cc1oc2ccc(OCc3ccccc3F)cc2c1C(=O)O,2.3,0.2,-3.9,.,4166
Cc1ccc(-c2cnc(N)n2C)cc1C,-6.0,-2.0,-5.0,.,23519*
O=C(CCS(=O)(=O)c1ccc(Cl)cc1)N1CCN(c2ccc(F)cc2)CC1,.,.,.,0.8,.
CCOC(=O)CSc1nc2ccccc2n1CC(=O)NC(C)(C)C,-3.8,-3.2,-0.8,-0.2,21055*
CCn1c(SCC(=O)c2ccc(O)c(O)c2)nnc1-c1ccc(C)cc1,-1.3,0.0,-2.0,.,2923
O=C(Cc1ccccn1)c1ccncc1,-0.7,0.3,-1.6,10.4*,2921
CCN1/C(=C2\SC(=S)N(Cc3ccccc3)C2=O)Sc2ccccc21,5.8,4.3,0.9,0.7,2672
COc1ccc(NC(=O)N(C)C[C@H]2Oc3ccc(NC(=O)CCN4CCOCC4)cc3CC(=O)N([C@H](C)CO)C[C@H]2C)cc1,.,.,.,0.4,.
O=C(C[C@@H]1C=C[C@@H](NC(=O)c2ccncc2)[C@H](CO)O1)NCC1CC1,.,.,.,-0.1,.
Cc1sc(NC(=O)c2ccc(Br)s2)c(C(N)=O)c1C,-6.2,-1.3,3.7,.,7911
O=C(N1CCOCC1)N1CCCC(c2nc(-c3cccs3)no2)C1 (stereo unspecified),-0.4,0.0,0.8,2.1,20689*
Cc1oc(-c2ccccc2F)nc1CSCC(=O)NCc1ccc2c(c1)OCO2,3.9,4.0,-9.9,.,20539*
O=C(N[C@@H]1CC[C@H](CCn2cc(C3(O)CCCC3)nn2)O[C@@H]1CO)C1CC1,.,.,.,-0.3,.
CS(=O)(=O)NC1CCN(Cc2ccccc2)CC1,-4.8,?,0.9,-0.9,22396*
O=C(O)c1ccc(NS(=O)(=O)c2ccc(Cl)cc2)cc1,-1.9,-1.2,-5.3,.,21092*
CC(C)NC(=O)Nc1ccc2c(c1)CC(=O)N([C@@H](C)CO)C[C@@H](C)[C@H](CN(C)Cc1ccc3c(c1)OCO3)O2,.,.,.,-0.9,.
CCOC(=O)CSc1nc2ccccc2c(=O)n1-c1ccc(C(=O)NCCOC)cc1,-1.2,0.4,-3.9,.,21747*
CC(C)NC(=O)CC1OC(=O)c2ccccc21 (stereo unspecified),0.1,0.5,-1.0,.,23103*
Cc1noc(C)c1C(=O)N1CCC2(CC1)OCCO2,-2.2,-2.3,-1.1,1.1,20724*
O=C(COc1ncnc2cc(Cl)ccc12)c1ccccc1,?,-1.7,3.2,-0.1,3754
Cc1onc(-c2ccccc2Cl)c1C(=O)N1CCN(c2cccc(Cl)c2)CC1,-9.0,-0.2,1.6,0.2,5142
Cc1ccc2ccc[n+](Cc3ccccc3)c2c1,9.5,-1.2,-7.2,10.9*,4416
COc1ccc(C(C(=O)NC2CCCC2)N(C(=O)c2snc(-c3ccc(F)cc3)c2N)c2ccccc2)cc1 (stereo unspecified),0.1,-0.9,-0.9,.,20660*
Cc1cnn(-c2nc(-c3cccs3)cc(C(F)(F)F)n2)c1,0.2,1.6,-0.2,.,23064*
COc1ccc(C(C)n2c(C)c3c(C)nnc(C)c3c2C)cc1 (stereo unspecified),-4.9,3.3,-1.1,.,16371*
Cc1cc(C)n2nc(-c3cnn(C)c3C(F)(F)F)cc2n1,2.7,?,-7.2,.,19076*
